Source: PubChem (National Center for Advancing Translational Sciences (NCATS))
Marburg entry inh – Marburg virus entry inhibition. Marburg virus pseudotyped entry inhibition, cell reporter. Potency, µM (highest dose often 37.8 µM), for inactives: top-dose activity change, negative = inhibition, usual class: inhibitors. 1.8% of 300,000 active. AID 540276; calls by dose curve; tested in HEK293 cells; also: potency is read from the fitted curve at half-maximal effect
FMDV antiviral – foot and mouth disease virus antiviral activity | Potency, µM (titrated, usually from 57.9 µM), for inactives: at the top dose activity change, negative = inhibition, most hits filed as inhibitors | FMDV antiviral cell-based qHTS | 1.2% of 410,000 active | AID 1159524; calls by dose curve; tested in HEK293T cells; also: read-out not given here; potency is read from the fitted curve at half-maximal effect; nearly all actives have a fitted effect of over 45% in size
HCMV antiviral – human cytomegalovirus inhibition. HFF cells, HCMV-luciferase reporter, 72 h; hits give low values. activity change, negative = inhibition, % at 57.5 µM. 4.5% of 410,000 active. AID 1259415; in the data active = activity change below about -60%; inconclusive = no clear call, values can overlap the other calls; inactive = above about -39%
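Luciferase read-out from HCMV-luciferase-infected HFFs (MOI 1 PFU/cell) 72 h post infection at 37C; compounds added after 16 h cell attachment; activity normalized between buffer-only basal and Salinomycin (10uM) inhibitor controls.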
Vaccinia mCherry – vaccinia inhibition (mCherry reporter); Potency, µM (top dose mostly 36.5 µM), inactives show at the top dose activity change, negative = inhibition, hits mostly inhibitors; Vaccinia virus mCherry reporter infection, fluorescence; 0.63% of 310,000 active; calls by dose curve; tested in A549 cells; also: potency is read from the fitted curve at half-maximal effect; nearly all actives have a fitted effect of over 35% in size
Vaccinia Venus – inhibitors of vaccinia virus (Venus reporter); Vaccinia virus Venus reporter expression, fluorescence; Potency, µM (highest dose often 36.5 µM), inactives show at the top dose activity change, negative = inhibition, actives largely listed as inhibitors; 0.46% of 330,000 active; AID 720580; calls by dose curve; tested in A549 cells; also: potency is read from the fitted curve at half-maximal effect; nearly all actives have a fitted effect of over 30% in size
LASV entry inh – blocks Lassa virus binding to or entry into cells | Lassa virus pseudotype entry inhibition, cell reporter | Potency, µM (doses to about 37.9 µM), for the others: top-dose activity change, negative = inhibition, most hits filed as inhibitors | 1.2% of 300,000 active | AID 540256; calls by dose curve; tested in HEK293 cells; also: potency is read from the fitted curve at half-maximal effect; nearly all actives have a fitted effect of over 50% in size
* hit, by the source's call; [ ] = another dose, or the depositor's remark. Shown are actives, neighbours in structure and some others; about 6.5% of the full set was active somewhere. % is scaled to controls: 0 for no effect and ±100 for the full control effect.

For COc1ccc(CN(C)C(=O)c2ccc(OCC(=O)Nc3cccc(C(F)(F)F)c3)c(OC)c2)cc1 the results were FMDV antiviral inconclusive, HCMV antiviral -61.9*, Vaccinia mCherry inconclusive and Vaccinia Venus inconclusive.
For Cc1nc(-c2cccc(S(=O)(=O)N3CCC(C(=O)NCc4ccccc4Cl)CC3)c2)no1 the results were FMDV antiviral 0.0%, HCMV antiviral -9.4, Vaccinia mCherry 6.8%, Vaccinia Venus -0.1% and LASV entry inh 6.3%[46.1 µM].
For O=C(Nc1cccc(F)c1)N1CC2(CCN(C(=O)c3ccco3)CC2)C1 the results were FMDV antiviral 8.5%.
Cc1ccccc1OCC(O)Cn1c(=N)n(Cc2ccccc2)c2ccccc21 (stereo not given) was read as Marburg entry inh inconclusive, FMDV antiviral inconclusive, HCMV antiviral -74.1*, Vaccinia mCherry 10µM*, Vaccinia Venus 11.2µM* and LASV entry inh inconclusive.
For COc1ccccc1C=NNC(=O)NN=Cc1ccccc1OC the results were Marburg entry inh -3.8%[46.1 µM], FMDV antiviral 14.0%, HCMV antiviral -38.5, Vaccinia mCherry inconclusive, Vaccinia Venus -4.6% and LASV entry inh -6.0%[46.1 µM].
For Cc1ccc(CNCC(O)(c2ccccc2)c2ccccc2)cc1 the results were FMDV antiviral -5.7% and HCMV antiviral 51.5.
CC1CCN(C(=O)c2cc(Cl)ccc2NC(=O)c2ccco2)CC1 was read as Marburg entry inh -8.6%[46.1 µM], FMDV antiviral 17.1%, HCMV antiviral -60.1*, Vaccinia mCherry 2.1% and Vaccinia Venus -9.3%.
Screening CC(C)(C)n1nnnc1C(c1cccnc1)N(Cc1ccccc1)Cc1cccs1 (stereo not given) returned Marburg entry inh inconclusive, FMDV antiviral -22.3%, HCMV antiviral -85.3*, Vaccinia mCherry -31.3%, Vaccinia Venus -18.9% and LASV entry inh inconclusive.
For CC1CCc2c(sc(NC(=O)c3cc(-c4cccc(Cl)c4)on3)c2C(N)=O)C1 (stereo not given) the results were Marburg entry inh -18.7%[46.1 µM], FMDV antiviral -17.6%, HCMV antiviral 10.7, Vaccinia mCherry -6.4%, Vaccinia Venus -9.8% and LASV entry inh 21.4%[46.1 µM].
For C[C@@H]1[C@@H](c2ccccc2)Oc2c(Cl)cccc2S(=O)(=O)N1Cc1cccc(F)c1 the results were LASV entry inh -0.6%[46.1 µM].
`N#C/C(=C\c1cccc(Oc2ccccc2)c1)C(=O)N1CCOCC1` gave Marburg entry inh inconclusive, FMDV antiviral 35.5µM*, HCMV antiviral -16.8, Vaccinia mCherry -4.2%, Vaccinia Venus -17.5% and LASV entry inh inconclusive.
Screening CCC(=O)Nc1c(C)nn(-c2ccc(C)c(C)c2)c1C returned Marburg entry inh 9.1%, FMDV antiviral 7.8%, HCMV antiviral 34.8, Vaccinia mCherry inactive, Vaccinia Venus -16.2% and LASV entry inh 0.3%.
Screening O=C(NCCc1ccccc1)c1ccc(Cl)c(S(=O)(=O)N2CCCC2)c1 returned FMDV antiviral -7.3%.
Cc1ccc(CNS(=O)(=O)c2cc(C(=O)Nc3ccc(C(C)C)cc3)ccc2F)cc1 was read as FMDV antiviral -16.7%, HCMV antiviral -5.0, Vaccinia mCherry -17.4%, Vaccinia Venus -28.4% and LASV entry inh -18.5%[46.1 µM].
Screening Cc1ccc(CNC(=O)C(=O)NCC(c2cccnc2)N2CCN(c3ccccc3F)CC2)cc1 (stereo not given) returned FMDV antiviral -20.2%, HCMV antiviral -71.8*, Vaccinia mCherry inconclusive, Vaccinia Venus inconclusive and LASV entry inh inconclusive.
Screening Cc1ccc(C(=O)CC2(O)C(=O)N(Cc3ccccc3Cl)c3ccccc32)o1 (stereo not given) returned Marburg entry inh -11.3%, FMDV antiviral -16.3%, HCMV antiviral -24.5, Vaccinia mCherry -23.6%, Vaccinia Venus -15.7% and LASV entry inh -9.3%.
Screening COc1ccc(CCn2c(C)cc(C(=O)CSc3nnc(N)s3)c2C)cc1 returned Marburg entry inh inconclusive, FMDV antiviral 28.2µM*, Vaccinia mCherry -27.6%, Vaccinia Venus -28.0% and LASV entry inh inconclusive.
`COc1nnc(OC)c2ccccc12` gave Marburg entry inh 24.9%, HCMV antiviral inconclusive, Vaccinia mCherry -14.9%, Vaccinia Venus -3.0% and LASV entry inh 16.6%.
Screening Cc1ccc(Cl)cc1N1CCN(C(=O)Cn2ncn3cccc3c2=O)CC1 returned FMDV antiviral inconclusive, HCMV antiviral -75.8*, Vaccinia mCherry -3.5% and Vaccinia Venus -6.9%.
For c1ccc(-c2nc3ccccc3nc2-c2nc3ccccc3[nH]2)cc1 the results were HCMV antiviral 4.7.
CC(C)=CCc1c2c(c3occ(-c4ccc(O)cc4)c(=O)c3c1O)C=CC(C)(C)O2 was read as FMDV antiviral inconclusive, HCMV antiviral -105.7*, Vaccinia mCherry inconclusive and Vaccinia Venus inconclusive.
For COc1cccc([C@H]2Oc3ccc(OC)cc3C(=NO[C@@H](C)c3cn([C@H](CO)Cc4ccccc4)nn3)[C@H]2O)c1 the results were Marburg entry inh 5.1%[14.2 µM].
Screening O=C(NC(=S)Nc1ccccc1N1CCOCC1)c1ccc(Br)cc1 returned FMDV antiviral 0.3% and HCMV antiviral -65.6*.
For CC(=O)c1cccc(N(C(=O)CNC(=O)c2ccco2)C(C(=O)NC2CCCC2)c2ccc(C)o2)c1 (stereo not given) the results were Marburg entry inh 4.9%[46.1 µM], FMDV antiviral 1.78µM*, HCMV antiviral -10.0, Vaccinia mCherry inactive, Vaccinia Venus -7.1% and LASV entry inh 9.5%.
`CCc1cc(=O)oc2cc(C)c(CN3CCC[C@@H](C)C3)c(O)c12` gave Marburg entry inh 14.3%.
`Cc1ccc(C(=O)N2C(=S)C(c3ccc(F)cc3)=NC23CCN(C)CC3)cc1` gave Marburg entry inh inconclusive, FMDV antiviral -35.0%, HCMV antiviral -84.6*, Vaccinia mCherry -29.4%, Vaccinia Venus -19.0% and LASV entry inh inconclusive.
For COc1ccc(-c2nc3cnc(OC)nc3n(C)c2=O)cc1 the results were FMDV antiviral 19.6%.
For Cc1ccc2nc(NC(=O)C3CCN(S(=O)(=O)c4cccc5nsnc45)CC3)sc2c1 the results were Marburg entry inh inconclusive, FMDV antiviral inconclusive, HCMV antiviral -85.0*, Vaccinia mCherry -9.3%, Vaccinia Venus 0.0% and LASV entry inh inconclusive.
COc1cccc(-c2coc3ccc(Br)cc3c2=O)c1 was read as Marburg entry inh 60.8%[14.2 µM].
